Measured values from ChEMBL document CHEMBL3988442, “University of Dundee, Small-Polar-MMV Screening Library” (2021).
For some of these results: Potency and affinity values are given separately.

Columns and labels:
Parameters in all cases: scale not given: direction of the effect not stated beside the values
[1] = biological target: Protein translocase subunit SecA (Escherichia coli (strain K12)) (UniProt P10408); assay: Assay to Identify E. coli SecA ATPase Inhibitors; assay type: functional; conditions: 30 µM
[2] = biological target: T1, Ubiquitin-activating enzyme e1, putative (Leishmania donovani (strain BPK282A1)) (UniProt E9BSI1); assay: Leishmania donovani Ubiquitin Activating Enzyme (LdE1); assay type: functional; conditions: 30 µM
T1 sequence (whole entry): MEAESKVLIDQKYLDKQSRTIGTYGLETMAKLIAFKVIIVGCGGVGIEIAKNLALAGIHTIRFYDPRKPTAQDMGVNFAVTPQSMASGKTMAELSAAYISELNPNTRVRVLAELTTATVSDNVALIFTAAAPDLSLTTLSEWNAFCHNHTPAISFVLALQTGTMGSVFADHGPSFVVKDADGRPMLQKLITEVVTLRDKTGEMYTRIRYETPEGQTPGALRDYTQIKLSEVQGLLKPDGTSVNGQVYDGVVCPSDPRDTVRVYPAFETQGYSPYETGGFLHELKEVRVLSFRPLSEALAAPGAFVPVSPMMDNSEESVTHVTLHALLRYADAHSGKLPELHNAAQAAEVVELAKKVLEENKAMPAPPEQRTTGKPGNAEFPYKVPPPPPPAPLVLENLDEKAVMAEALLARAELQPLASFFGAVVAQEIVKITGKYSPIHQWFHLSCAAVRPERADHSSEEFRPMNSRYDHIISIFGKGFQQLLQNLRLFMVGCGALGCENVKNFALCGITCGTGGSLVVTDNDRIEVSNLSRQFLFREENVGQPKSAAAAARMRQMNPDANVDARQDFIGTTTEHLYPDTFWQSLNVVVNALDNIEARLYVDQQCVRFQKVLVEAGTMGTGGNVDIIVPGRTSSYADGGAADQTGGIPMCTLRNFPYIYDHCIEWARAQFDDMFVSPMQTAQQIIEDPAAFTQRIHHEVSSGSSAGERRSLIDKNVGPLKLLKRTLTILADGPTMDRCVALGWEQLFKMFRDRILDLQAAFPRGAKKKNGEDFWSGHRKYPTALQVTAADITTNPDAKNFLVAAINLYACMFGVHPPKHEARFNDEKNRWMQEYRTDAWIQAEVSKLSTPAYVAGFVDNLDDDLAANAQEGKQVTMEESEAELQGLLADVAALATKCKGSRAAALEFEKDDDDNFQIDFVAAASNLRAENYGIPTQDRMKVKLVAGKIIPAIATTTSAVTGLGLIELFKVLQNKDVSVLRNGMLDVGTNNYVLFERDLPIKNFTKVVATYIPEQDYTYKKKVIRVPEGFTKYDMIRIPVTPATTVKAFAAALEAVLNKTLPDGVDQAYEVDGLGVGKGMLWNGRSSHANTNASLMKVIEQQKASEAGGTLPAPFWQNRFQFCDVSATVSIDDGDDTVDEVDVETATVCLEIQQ

[3] = biological target: AMP-activated protein kinase, AMPK (Homo sapiens) (UniProt P54646+O43741+P54619+Q9UGJ0+Q9Y478+Q13131+Q9UGI9); assay: AMP-dependent Kinase enzyme assay. An in vitro enzyme assay that detects ADP turnover that is directly proportional to AMPK activity. This uses naive AMPK that is activated during the assay with MK-8722; assay type: functional; conditions: 30 µM
[4] = biological target: Sialic acid-binding Ig-like lectin 9 (Homo sapiens) (UniProt Q9Y336); assay: Hs-Siglec9 ALPHAscreen SOP 20170721; conditions: 10 µM
Trypanosoma cruzi = assay: Trypanosoma cruzi phosphomannomutase and mannose-1-phosphate guanylyltransferase assay; assay type: functional; conditions: 10 µM
[5] = biological target: T2, Arginase-2, mitochondrial (Homo sapiens) (UniProt P78540); assay: in vitro enzyme assay to detect the production of urea directly proportional to the activity of Arginase II; assay type: functional; conditions: 33.3 µM; note: in the data most compounds retested in dose-response had high values
T2 sequence (whole entry): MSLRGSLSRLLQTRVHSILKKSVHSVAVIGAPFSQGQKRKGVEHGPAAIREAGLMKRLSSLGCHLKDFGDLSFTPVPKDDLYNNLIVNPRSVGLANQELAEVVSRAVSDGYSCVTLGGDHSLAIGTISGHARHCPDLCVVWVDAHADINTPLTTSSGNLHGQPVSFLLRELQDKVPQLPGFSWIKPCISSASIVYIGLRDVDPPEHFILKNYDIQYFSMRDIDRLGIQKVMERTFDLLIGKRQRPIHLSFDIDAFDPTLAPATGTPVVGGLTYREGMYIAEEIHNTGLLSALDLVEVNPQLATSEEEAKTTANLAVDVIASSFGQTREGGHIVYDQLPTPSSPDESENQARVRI

[6] = biological target: T3, Proteasome subunit beta (Trypanosoma cruzi) (UniProt O96673); assay: Trypanosoma cruzi proteasome chymotrypsin-like activity (TcProtChymo) assay.; note: in the data most compounds retested in dose-response had high values; assay type: functional; conditions: 9.37 µM
T3 sequence (whole entry): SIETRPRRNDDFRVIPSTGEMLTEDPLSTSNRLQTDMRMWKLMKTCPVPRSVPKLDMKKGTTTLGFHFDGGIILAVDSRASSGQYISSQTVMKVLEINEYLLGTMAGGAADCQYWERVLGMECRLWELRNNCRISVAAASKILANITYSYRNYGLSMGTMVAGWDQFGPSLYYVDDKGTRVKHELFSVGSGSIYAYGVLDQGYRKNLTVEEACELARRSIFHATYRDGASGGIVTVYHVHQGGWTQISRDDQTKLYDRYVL

Homo sapiens = species on record: Homo sapiens; assay: To identify inhibition of the IFN signalling (Jak-Stat) pathway via expression of an eGFP reporter gene under the control of an IFN-stimulated response element (ISRE) containing MxA promoter.; assay type: functional; conditions: 30 µM
[7] = biological target: T4, Tyrosyl-tRNA synthetase, putative (Trypanosoma cruzi (strain CL Brener)) (UniProt Q4DSP6); assay: Trypanosoma cruzi tyrosyl tRNA synthetase (TcYRS) _High Tyrosine SOP; assay type: functional; conditions: 30 µM; note: in the data most compounds retested in dose-response had high values
T4 sequence (whole entry): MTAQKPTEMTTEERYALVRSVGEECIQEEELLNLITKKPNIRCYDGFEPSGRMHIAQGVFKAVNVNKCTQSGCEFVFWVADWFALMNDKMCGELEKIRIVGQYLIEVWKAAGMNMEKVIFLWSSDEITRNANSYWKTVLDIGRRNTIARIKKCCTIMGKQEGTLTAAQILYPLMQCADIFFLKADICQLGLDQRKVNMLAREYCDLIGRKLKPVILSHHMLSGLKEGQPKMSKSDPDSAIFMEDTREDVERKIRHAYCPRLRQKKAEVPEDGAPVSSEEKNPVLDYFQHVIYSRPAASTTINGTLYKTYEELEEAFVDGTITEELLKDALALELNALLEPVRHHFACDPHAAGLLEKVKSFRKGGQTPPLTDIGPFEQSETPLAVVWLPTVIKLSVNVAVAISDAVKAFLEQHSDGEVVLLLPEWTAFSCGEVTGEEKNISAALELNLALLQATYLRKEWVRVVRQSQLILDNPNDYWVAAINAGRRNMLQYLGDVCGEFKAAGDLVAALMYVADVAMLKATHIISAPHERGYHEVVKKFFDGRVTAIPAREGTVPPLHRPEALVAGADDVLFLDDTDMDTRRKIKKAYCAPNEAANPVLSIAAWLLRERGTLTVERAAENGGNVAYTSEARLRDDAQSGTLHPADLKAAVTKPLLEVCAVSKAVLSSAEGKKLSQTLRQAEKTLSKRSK

[8] = biological target: T4, Tyrosyl-tRNA synthetase, putative (Trypanosoma cruzi (strain CL Brener)); assay: Trypanosoma cruzi tyrosyl tRNA synthetase (TcYRS) SOP; assay type: functional; conditions: 30 µM
[9] = biological target: Chromo domain-containing protein 1 (Saccharomyces cerevisiae (strain ATCC 204508 / S288c) (Baker's yeast)) (UniProt P32657); assay: ScCHD-1 Enzyme Inhibition Assay; assay type: functional; conditions: 30 µM; note: in the data most compounds retested in dose-response had high values
Chromo domain-containing protein 1 (Saccharomyces cerevisiae (strain ATCC 204508 / S288c) (Baker's yeast)), sequence (P32657 whole entry, the tested form may be a part): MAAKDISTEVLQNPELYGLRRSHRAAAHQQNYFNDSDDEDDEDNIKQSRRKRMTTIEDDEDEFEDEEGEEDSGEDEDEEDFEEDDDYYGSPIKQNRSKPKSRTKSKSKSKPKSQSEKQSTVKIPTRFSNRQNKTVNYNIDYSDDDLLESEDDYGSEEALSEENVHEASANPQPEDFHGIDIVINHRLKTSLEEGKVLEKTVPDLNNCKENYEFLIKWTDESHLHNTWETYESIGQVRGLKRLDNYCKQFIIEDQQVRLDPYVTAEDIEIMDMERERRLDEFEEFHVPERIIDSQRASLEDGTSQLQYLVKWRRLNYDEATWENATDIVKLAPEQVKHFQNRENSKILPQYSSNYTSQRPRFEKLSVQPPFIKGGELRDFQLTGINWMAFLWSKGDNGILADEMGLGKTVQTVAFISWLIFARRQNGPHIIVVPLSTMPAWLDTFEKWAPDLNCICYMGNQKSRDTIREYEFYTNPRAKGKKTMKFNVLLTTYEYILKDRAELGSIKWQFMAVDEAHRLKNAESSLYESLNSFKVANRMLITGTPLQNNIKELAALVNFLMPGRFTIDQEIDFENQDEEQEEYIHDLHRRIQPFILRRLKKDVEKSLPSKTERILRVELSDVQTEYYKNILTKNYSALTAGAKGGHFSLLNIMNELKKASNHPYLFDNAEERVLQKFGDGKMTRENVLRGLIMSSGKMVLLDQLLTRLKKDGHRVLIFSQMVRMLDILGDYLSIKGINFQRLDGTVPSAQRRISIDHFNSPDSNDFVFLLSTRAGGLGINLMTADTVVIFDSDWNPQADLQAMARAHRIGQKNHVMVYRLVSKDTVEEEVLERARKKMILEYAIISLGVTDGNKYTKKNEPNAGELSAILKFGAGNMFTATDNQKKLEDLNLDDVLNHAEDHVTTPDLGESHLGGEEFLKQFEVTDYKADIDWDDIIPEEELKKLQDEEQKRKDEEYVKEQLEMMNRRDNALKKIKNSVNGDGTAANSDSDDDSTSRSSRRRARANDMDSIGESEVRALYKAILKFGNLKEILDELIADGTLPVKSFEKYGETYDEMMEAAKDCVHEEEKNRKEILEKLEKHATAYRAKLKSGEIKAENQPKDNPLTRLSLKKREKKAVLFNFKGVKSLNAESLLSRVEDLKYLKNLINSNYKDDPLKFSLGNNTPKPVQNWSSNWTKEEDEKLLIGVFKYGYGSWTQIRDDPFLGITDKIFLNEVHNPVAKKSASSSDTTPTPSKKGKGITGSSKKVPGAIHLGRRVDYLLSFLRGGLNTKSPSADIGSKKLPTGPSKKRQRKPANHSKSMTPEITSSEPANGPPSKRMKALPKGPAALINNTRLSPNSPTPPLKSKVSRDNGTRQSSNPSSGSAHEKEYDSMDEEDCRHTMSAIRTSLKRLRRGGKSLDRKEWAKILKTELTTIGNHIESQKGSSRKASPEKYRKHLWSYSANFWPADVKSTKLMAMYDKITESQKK

Protein translocase subunit SecA (Escherichia coli (strain K12)), sequence (P10408 whole entry): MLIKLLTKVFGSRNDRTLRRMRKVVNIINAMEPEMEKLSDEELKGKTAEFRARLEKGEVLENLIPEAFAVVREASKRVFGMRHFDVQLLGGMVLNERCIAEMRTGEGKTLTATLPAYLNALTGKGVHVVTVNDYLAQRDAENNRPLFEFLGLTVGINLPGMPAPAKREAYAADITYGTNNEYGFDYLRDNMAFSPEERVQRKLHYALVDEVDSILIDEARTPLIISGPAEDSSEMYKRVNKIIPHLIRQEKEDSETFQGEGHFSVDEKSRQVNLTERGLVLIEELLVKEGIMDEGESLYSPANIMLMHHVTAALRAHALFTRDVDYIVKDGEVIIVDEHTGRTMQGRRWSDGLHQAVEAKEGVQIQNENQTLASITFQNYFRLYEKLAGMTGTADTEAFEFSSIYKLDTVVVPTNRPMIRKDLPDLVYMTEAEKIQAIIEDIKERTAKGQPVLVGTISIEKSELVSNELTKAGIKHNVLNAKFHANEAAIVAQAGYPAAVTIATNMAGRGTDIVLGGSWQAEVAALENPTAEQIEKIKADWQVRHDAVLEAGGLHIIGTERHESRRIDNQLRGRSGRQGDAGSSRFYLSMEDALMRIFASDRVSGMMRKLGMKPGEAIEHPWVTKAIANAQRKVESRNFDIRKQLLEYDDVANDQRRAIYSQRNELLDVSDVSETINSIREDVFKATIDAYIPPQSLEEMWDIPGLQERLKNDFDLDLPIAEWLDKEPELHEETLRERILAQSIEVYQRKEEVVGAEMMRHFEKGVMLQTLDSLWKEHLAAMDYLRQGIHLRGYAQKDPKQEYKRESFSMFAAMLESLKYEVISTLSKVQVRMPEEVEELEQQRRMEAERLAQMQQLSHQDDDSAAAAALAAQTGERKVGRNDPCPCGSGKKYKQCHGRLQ
Sialic acid-binding Ig-like lectin 9 (Homo sapiens), sequence (Q9Y336 whole entry): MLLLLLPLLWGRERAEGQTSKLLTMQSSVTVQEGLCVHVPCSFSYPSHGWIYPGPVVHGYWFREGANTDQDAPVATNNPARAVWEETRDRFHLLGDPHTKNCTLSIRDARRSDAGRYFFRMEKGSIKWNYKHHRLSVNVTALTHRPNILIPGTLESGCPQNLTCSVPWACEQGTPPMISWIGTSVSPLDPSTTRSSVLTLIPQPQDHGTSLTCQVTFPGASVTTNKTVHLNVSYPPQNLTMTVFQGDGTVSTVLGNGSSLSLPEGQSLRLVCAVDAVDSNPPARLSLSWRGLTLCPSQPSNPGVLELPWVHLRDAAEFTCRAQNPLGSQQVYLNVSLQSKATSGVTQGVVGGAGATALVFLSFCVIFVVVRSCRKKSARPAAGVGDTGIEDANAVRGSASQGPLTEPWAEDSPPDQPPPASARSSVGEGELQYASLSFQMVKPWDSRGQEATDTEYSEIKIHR

SMILES | Percent Effect [1] [%] | Percent Effect [2] [%] | Percent Effect [3] [%] | Percent Effect [4] [%] | Percent Effect (Trypanosoma cruzi) [%] | Percent Effect [5] [%] | Percent Effect [6] [%] | Percent Effect (Homo sapiens) [%] | Percent Effect [7] [%] | Percent Effect [8] [%] | Percent Effect [9] [%]
CN(Cc1ccc(F)cc1)C(=O)NCC1(N2CCOCC2)CCSC1 (stereo unspecified) | 2.92 | 16.2 | -0.11 | 22.3 | 2.12 | 1.43 | 15.9 | 14.5 | 3.7 | 17.1 | -8.64
O=C([C@H]1C[C@H]2OCC[C@H]2N(CCc2ccccc2)C1)N1CCCCO1 | -4.49 | 5.41 | 7.77 | -1.67 | -0.0978 | 3.5 | 11.4 | -14.2 | 5.41 | 15.4 | 6.02
Cn1cnc(-c2cc(C(=O)N3CCOCC3)c3ccccn23)c1 | -2.02 | 10.8 | 17.9 | -4.69 | -3.42 | 17.5 | 26.6 | -15.6 | 3.24 | 10.3 | -3.5
O=C(NCC1CC1)C1CN(C(=O)c2cccs2)CC12CCOCC2 (stereo unspecified) | -8.31 | 16 | 2.41 | 3.43 | 0.579 | -52.5 | 4.62 | -9.4 | 5.21 | -47.5 | -5.08
CCOC(C)c1nc(CN2CCN(c3nccc(C)n3)CC2)cs1 (stereo unspecified) | -1.18 | 0 | -0.85 | -1.42 | 0.386 | -0.476 | 10.2 | -0.937 | -3.7 | 2.44 | -2.47
Cc1ccc(CC(=O)N2CCCCC2c2nc(C)cs2)cn1 (stereo unspecified) | -3.56 | 3.8 | 3.35 | -2.77 | -1.54 | 4.52 | 6.52 | 4.76 | -4.17 | 7.59 | -12.2
O=C1CC[C@H]2CN(Cc3ccc(Cl)s3)CC[C@H]2N1CCc1c[nH]cn1 | -2.35 | 5.48 | 2.32 | 10.8 | 4.37 | -1.6 | 11.9 | 34.2 | 3.12 | 8.64 | -0.239
CNC(=O)[C@H]1C[C@@H]2CN(S(=O)(=O)c3ccccc3)C[C@@H]2N1C(C)=O | -5.14 | 7.79 | 3.54 | 8.79 | 8.95 | 1.38 | 8.32 | 18.1 | 5.38 | 11.1 | 1.18
COc1ccc(CNC(=O)C2(C#N)CCCC2)cc1 | -1.97 | 12.5 | -13.3 | -2.27 | 3.6 | -2.65 | 15.1 | -14.7 | 4.21 | 7.69 | 95.5
CC(O)CN1CCC(CNCc2c[nH]nc2C(C)(C)C)CC1 (stereo unspecified) | -6.44 | 18.9 | -5.82 | 1.39 | -6.7 | -2 | 11.9 | 13.9 | 4.43 | 3.7 | -9.13
CCOc1ncccc1NC(=O)N1CCCCCC1 | -4.07 | 5.41 | 0.669 | 8.62 | -0.836 | -1.29 | 0.179 | 13.2 | 2.97 | 6.1 | 1.09
